Rab9 promoter act – Rab9 promoter activation; Huh7 Rab9 promoter-luciferase reporter, luminescence, 24 h; Potency, µM (highest dose often 9.22 µM), without a hit: at the top dose activation, negative = inhibition, actives largely listed as activators; 320,000 tested, 2.8% active; AID 485297; also: % of control where 0% means no effect; nearly all actives have a fitted effect of over 60% in size
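Luminescence read-out: Huh7 cells stably expressing Rab9-luciferase, treated 24 h with compound at 37 °C, then lysed with luciferase reagent for 10 min at ambient before reading.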
ELG1 genotoxic – inducers of genotoxicity in HEK293T ELG1-luciferase cells; 330,000 tested, 1.3% active; HEK293T ELG1-luciferase reporter, luminescence, 16 h; Potency, µM (series often up to 46 µM), for the others: at the highest dose activity change, positive = activation, hits mostly activators; AID 504466; also: % of control where 0% means no effect; nearly all actives have a fitted effect of over 60% in size
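HEK293T cells expressing luciferase-tagged ELG1 were treated with compound or DMSO for 16 hr at 37°C. Luciferase activity was then read after 30 min with ONE-Glo at room temperature; rising signal flags genetic stress.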
ELG1 DNA repair – blocks ELG1-dependent DNA repair in HEK293T cells. 330,000 tested, 2.3% active. AID 504467. HEK293T ELG1-luciferase reporter, luminescence, 16 h; DNA damage induced by 5-fluorouridine. Potency, µM (titrated, usually from 46.1 µM), for the others: at the highest dose activity change, negative = inhibition, hits mostly inhibitors; also: % is scaled to controls: 0 for no effect and ±100 for the full control effect; nearly all actives have a fitted effect of over 55% in size
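Overnight (16 hr) co-exposure of 2,000 cells/well to 5-fluorouridine and compound at 37 °C preceded detection. Luciferase was quantified via ONE-Glo luminescence; loss of signal denotes inhibition.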
SMN2 splice enh – SMN2 splice variant enhancement; HEK293 SMN2-luciferase splicing reporter, luminescence, 30-36 h; Potency, µM (top dose mostly 46.1 µM), without a hit: at the top dose activity change, positive = activation, most hits filed as activators; 210,000 tested, 2.8% active; AID 1458; also: % of control where 0% means no effect; nearly all actives have a fitted effect of over 55% in size
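HEK293 cells carry an SMN2 […]–luciferase reporter in which exon 7 inclusion puts luciferase in frame. Cells were plated 10-12 h before compound addition, then incubated 30-36 h at 37C. ONE-Glo luminescence was read; sodium butyrate at 4.5 mM final served as control.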
FLuc counter – inhibits or activates purified firefly luciferase, miR-21 counter-screen. P08659. purified FLuc, Km substrates, luminescence inhibition. Potency, µM (series often up to 57.5 µM), for inactives: at the top dose activity change, negative = inhibition, usual class: inhibitors. 360,000 tested, 6.9% active;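 also: plate controls were vehicle for no effect and reference inhibitor for full effect; nearly all actives have a fitted effect of over 55% in size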
Target sequence (P08659 whole entry, looked up): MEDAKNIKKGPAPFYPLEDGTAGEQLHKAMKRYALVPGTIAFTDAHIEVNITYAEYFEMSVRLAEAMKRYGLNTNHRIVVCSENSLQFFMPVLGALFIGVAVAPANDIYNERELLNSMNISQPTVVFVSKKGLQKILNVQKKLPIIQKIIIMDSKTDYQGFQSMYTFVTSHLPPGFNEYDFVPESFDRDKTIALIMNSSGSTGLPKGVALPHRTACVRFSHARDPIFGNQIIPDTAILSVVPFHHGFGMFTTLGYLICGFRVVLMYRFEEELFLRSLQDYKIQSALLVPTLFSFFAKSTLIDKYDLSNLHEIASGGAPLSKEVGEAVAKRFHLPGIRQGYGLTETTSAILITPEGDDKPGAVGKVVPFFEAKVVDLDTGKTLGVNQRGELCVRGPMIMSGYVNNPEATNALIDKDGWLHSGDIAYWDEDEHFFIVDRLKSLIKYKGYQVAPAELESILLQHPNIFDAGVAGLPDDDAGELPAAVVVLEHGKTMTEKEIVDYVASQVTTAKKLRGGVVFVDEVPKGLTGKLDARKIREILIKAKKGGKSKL
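Purified P. pyralis luciferase (10nM final) with 10uM D-luciferin and 10uM ATP (Km levels) in 50mM Tris acetate pH 7.5, 10mM Mg acetate, 0.01% Tween-20, 0.05% BSA; qHTS 6-point titration, ~60 µM downward; luminescence read.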
NPC1 prom act – NPC1 promoter activation. Potency, µM (doses to about 9.22 µM), for the others: at the highest dose activation, most hits filed as activators. 320,000 tested, 2.4% active. Huh7 NPC1 promoter luciferase reporter, 24 h; also: % of control where 0% means no effect; nearly all actives have a fitted effect of over 60% in size
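Luminescence from an NPC1 promoter-driven luciferase reporter in stably transfected Huh7 cells was measured after 24 h compound treatment at 37 °C, followed by 10 min ambient incubation with luciferase detection reagent.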
Starred values were filed as active, the others as inactive; ? = inconclusive; . = no result shown; [ ] = dose if it differs, or a comment. Compounds with a hit are over-represented: about 9.3% of the library has one in this group of screens. Calls follow the shape of the dose curve; as a rule, active = well fitted curve in the direction sought with a large enough effect; inconclusive = small, poorly fitted or top-dose-only effect, or another doubt; inactive = no such curve, though single readings can be large; an effect the other way counts as inactive or inconclusive. Potency is read from the fitted curve at half-maximal effect.

SMILES	Rab9 promoter act	ELG1 genotoxic	ELG1 DNA repair	SMN2 splice enh	FLuc counter	NPC1 prom act
Cc1ccnc(NC(=O)Nc2ccc(F)cc2)c1	0.56µM*	?	?	13µM*	1.9µM*	1.4µM*
Cc1oc(CC(C)C)cc1C(=O)Nc1cccc2ccccc12	5%	-6%	-4%	-6%	0%	1%
COc1cc2c(cc1OC)C1=C(C#N)CN(C3CCCCC3)CN1CC2	-3%	-4%	?	-8%	2%	1%
Cn1cccc1CNC(=O)Nc1ccc(Cl)cc1	3.5µM*	?	?	?	13µM*	?
C=C(C)CN(CC)C(=O)CCc1nnc(CCCc2ccccc2)o1	3.2µM*	?	?	.	12µM*	3.5µM*
COc1cc(C)c(C)cc1S(=O)(=O)N1CCN(Cc2ccc3c(c2)OCO3)CC1	-3%	4%	?	10%	1%	2%
CN(C)CCNC(=O)C(=O)c1c(-c2ccccc2)cc2ccccn12	-1%	-3%	-1%	9%	-1%	0%
CC(C)(C)[C@H]1C=C(C(=O)NCc2nc3ccccc3[nH]2)O[C@@H](OCCCCO)C1	1%	3%	-10%	.	0%	2%
O=C(O)COn1c(-c2ccc(Cl)cc2)nc2ccc(Cl)cc21	7%	?	?	16%	9.5µM*	2%
Cc1ccc(CN2CC(=O)N3[C@H]4c5cc(C)ccc5OC[C@@H]4[C@H](c4ccccc4)[C@]3(C)C2=O)cc1	-9%	-6%	-25%	.	-7%	0%
Cc1occc1-c1nnc(SCC(=O)NC2CC2)n1C(C)C	6%	4%	2%	.	-2%	5%
Cn1ccnc1SCC(=O)c1cccc(C(F)(F)F)c1	4µM*	?	?	.	17µM*	2.8µM*
COc1cc(C(=O)Nc2nc(-c3ccc(F)cc3)cs2)ccc1OCC(=O)N1CCOCC1	-4%	-9%	?	.	?	-2%
CNC(=O)c1c(NC(=O)C2=COCCO2)sc2c1CCCC2	5%	17%	27%	.	17µM*	2%
COc1cc(C(=O)N/N=C/c2cn(Cc3cccc(F)c3)c3ccccc23)ccc1O	1%	0%	-17%	.	?	-3%
COc1cc(CNc2ccc(NC(C)=O)cc2)ccc1OCc1ccccc1C	?	?	10%	15%	15µM*	13%
CC(C)C[C@@H]1NC(=O)[C@H](Cc2ccccc2)N(C)C(=O)[C@H](C)NC(=O)c2ccccc2NC(=O)[C@H](Cc2ccc(O)cc2)N(C)C1=O	-3%	-16%	6.5µM*	.	0%	-3%
COc1cc2ccccc2cc1C(=O)NCC(c1cccs1)N(C)C (stereo unspecified)	?	16%	?	?	5.4µM*	2.8µM*
CN(Cc1cccc(F)c1)C(=O)c1ccc(S(=O)(=O)N2CCCCCC2)cc1	.	-3%	21µM*	.	.	.
O=C(NCCc1ccccc1)c1ccc(Cn2c(SCc3cccc(F)c3)nc3cccnc32)cc1	-2%	.	.	.	-10%	5%
O=C(COC(=O)c1cccc2ccccc12)NCCCc1ccccc1	-1%	4%	10%	4%	-2%	-3%
Cc1nnc(NC(=O)C2COc3ccccc3O2)s1 (stereo unspecified)	?	?	?	28%	24µM*	?
O=C(CSc1ccc(C(F)(F)F)cn1)Nc1ccccc1	1%	-1%	-7%	.	-5%	-1%
Fc1ccc(OCc2nnc(-c3ccccc3Br)o2)c(Cl)c1	2.5µM*	2.3µM*	?	.	9.5µM*	?
COc1cccc(/C=N/NC(=S)Nc2cccnc2)c1	8%	9%	?	-5%	15µM*	8%
SMILES	Rab9 promoter act	ELG1 genotoxic	ELG1 DNA repair	SMN2 splice enh	FLuc counter	NPC1 prom act
O=C1CCCC(O)=C1N=Nc1ccc(C(=O)O)cc1	2%	-4%	-2%	.	-2%	0%
COc1ccc(S(=O)(=O)N2CCN(C(=S)Nc3ccc(S(N)(=O)=O)cc3)CC2)cc1	2%	0%	0%	.	-1%	-1%
Cc1c(C(=O)N/N=C/c2ccc(Cl)cc2)[nH]c2ccc(Cl)cc12	-19%	3%	1%	?	-13%	-18%
COCCCNC(=O)C(C#N)c1nc2ccccc2nc1N1CCCC1 (stereo unspecified)	-4%	0%	21µM*	-10%	-1%	0%
O=C(Nc1cc2c(cc1C(=O)O)OCCCO2)c1ccc(F)cc1F	24%	?	?	.	21µM*	-42%
CC(C)c1ccc(-c2cc(C(=O)NN3CCN(C)CC3)c3ccccc3n2)cc1	?	?	?	?	0.6µM*	?
Cc1cc(C(=O)COc2cccnc2[N+](=O)[O-])c(C)n1Cc1cccs1	2%	?	6%	-38%	24µM*	-2%
COc1ccc(/C=C/C(=O)c2cc(F)ccc2OC(=O)c2ccc(OC)c(OC)c2)cc1OC	-2%	-20%	15µM*	-95%	-6%	-5%
COc1cccc(NC(=O)Nc2nc(-c3ccc(OC)c(OC)c3)cs2)c1	-7%	-26%	4.1µM*	.	?	-15%
Cc1ccc(Cl)cc1N1CCN(C(=O)CN2C(=O)c3cccc4cccc2c34)CC1	-5%	-13%	21µM*	-28%	7%	-8%
Cc1nc(CCNC(=O)c2cccs2)cs1	-1%	5%	28%	12%	-17%	-1%
CC(=O)c1c(C)[nH]c(C(=O)Nc2ccc3c(c2)OCCO3)c1C	1.3µM*	?	?	5.6µM*	4.8µM*	1.8µM*
C(=C\c1ccccc1)/CSc1ccccn1	3.5µM*	17%	?	24%	12µM*	?
COc1ccc(-c2csc(NC(=O)CCn3cnc4ccccc4c3=O)n2)cc1OC	1%	-1%	7.3µM*	-8%	-2%	-7%
Cc1ccc(Cn2ncc3c(NCCN(C)C)ncnc32)cc1	-2%	1%	16%	.	3%	-4%
CN(C)C(=O)COc1ncnc2sc(-c3ccccc3)cc12	27%	?	?	.	?	21%
CCc1ccc(OCc2n[nH]c(=S)n2Cc2ccccc2)cc1	-2%	1%	3%	.	2%	-5%
CCOn1c(=O)c(-c2cc(OC)ccc2OC)[n+]([O-])c2ccccc21	3%	-4%	3%	.	-1%	-3%
COc1ccc([N+](=O)[O-])cc1NS(=O)(=O)Cc1ccccc1	-4%	-3%	-4%	.	1%	-4%

High-throughput results: PubChem, National Center for Advancing Translational Sciences (NCATS)
